Test results published in PubChem BioAssay AID504332 (National Center for Advancing Translational Sciences (NCATS), 2011).
In all, about 350,000 compounds went through this assay and about 31,000 (8.9%) were called active. Entries that show only a call come without a potency. Inconclusive results (about 15%) are left out. For the sample, actives were picked, then their nearest neighbours and some compounds at random. Values without a mark were called inactive. The call rests on the fitted dose curve; in most records, active means well fitted inhibition curve with a large enough effect; inconclusive means small, poorly fitted or top-dose-only effect; inactive means no such curve, though single readings can be large or run the other way.

These compounds were tested against Histone-lysine N-methyltransferase EHMT2 (Homo sapiens) (UniProt Q96KQ7) (assay: qHTS Assay for Inhibitors of Histone Lysine Methyltransferase G9a). Details: G9a H3K9 monomethylation, AlphaScreen, 2 h; series mostly up to 59 µM.
Sequence of Histone-lysine N-methyltransferase EHMT2 (Homo sapiens) (Q96KQ7 913-1193 limits assumed): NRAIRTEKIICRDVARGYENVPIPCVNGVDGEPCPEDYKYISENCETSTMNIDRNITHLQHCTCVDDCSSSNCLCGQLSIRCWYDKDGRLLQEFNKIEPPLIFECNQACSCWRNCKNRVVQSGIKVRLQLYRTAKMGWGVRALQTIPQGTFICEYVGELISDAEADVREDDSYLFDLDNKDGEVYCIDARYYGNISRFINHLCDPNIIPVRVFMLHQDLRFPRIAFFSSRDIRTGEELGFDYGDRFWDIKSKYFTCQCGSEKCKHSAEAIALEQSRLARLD
How it was run: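 AlphaScreen read-out: biotin-H3K9 peptide (500 nM) methylation by 20 nM enzyme with 20 uM SAM, 2 h at room temperature after 15 min compound preincubation; anti-monomethyl H3K9 antibody plus donor/acceptor beads, 10 min dark.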
Further: nearly all actives have a fitted effect of over 75% in size.
Potency means the concentration at half of the fitted maximal effect.

Structure (SMILES) | activity, negative = inhibition | Potency
Cc1nc(-c2ccccc2)sc1-c1nnc(C2CC2)o1 |  | inactive
CCCCn1c(N)c(N(CCOC)C(=O)c2cccc(OCc3ccccc3)c2)c(=O)[nH]c1=O |  | inactive
O=C(NCc1ccco1)C(=O)c1cn(CC(=O)N2CCCCCC2)c2ccccc12 |  | 50.1 µM (active)
O=C(Nc1cccnc1)c1cc([N+](=O)[O-])ccc1Cl |  | inactive
CCOC(=O)c1c(C)[nH]c(C)c1S(=O)(=O)N1CCCC(C(=O)NCc2ccccc2Cl)C1 (stereo not drawn) |  | inactive
CN(C)CCOC1c2ccccc2-c2ccccc21 |  | 22.4 µM (active)
Cc1ccc(N2C(=O)C3C4C=CC(CC4)C3C2=O)cc1Br (stereo not drawn) | -6.84% [at 0.501 µM] | 
Cn1c(SCC(=O)N2CCCc3ccccc32)nc2ccccc2c1=O |  | inactive
COc1ccccc1CSc1nc2ccccc2[nH]1 |  | inactive
CCN(CC)S(=O)(=O)c1ccc(N2CCCC2)c(NS(=O)(=O)c2cccs2)c1 |  | 28.2 µM (active)
O=S(=O)(Nc1ccc(-n2cnnn2)cc1)c1ccc(Cl)cc1 |  | inactive
O=S(=O)(O)c1nc2ccccc2n1Cc1ccc(Cl)cc1 |  | 50.1 µM (active)
COc1cccc(C2/C(=C(/O)c3ccc(F)cc3)C(=O)C(=O)N2CCN(C)C)c1 (stereo not drawn) |  | inactive
COc1ccc(S(=O)(=O)Nc2cc(C)on2)cc1NC(C)=O | 2.19% [at 12.7 µM] | 
O=C(CNS(=O)(=O)c1cccs1)N1CCN(c2ccccc2Cl)CC1 |  | inactive
Cc1nn(Cc2ccc(F)cc2)c(C)c1NC(=O)c1cc(CC(C)C)on1 |  | inactive
CCOc1ccc(C2C(C(=O)O)c3ccccc3C(=O)N2CCN2CCOCC2)cc1 (stereo not drawn) | 1.66% [at 12.7 µM] | 
COc1ccc(C(C)NC(=O)C2CCCC2)cc1 (stereo not drawn) |  | inactive
CCOc1ccc(S(=O)(=O)N(CC(=O)NCCSCc2ccc(C)cc2)c2ccccc2)cc1 |  | inactive
CC(C)(C)C(=O)COC(=O)c1cc(S(=O)(=O)N2CCCCC2)ccc1N1CCOCC1 |  | inactive
CCCc1cc(=O)[nH]c(SCC(=O)Nc2sc3c(c2C#N)CCCC3)n1 |  | inactive
CCCCCn1c(SCCC(C)C)nc2c1c(=O)[nH]c(=O)n2C |  | 10 µM (active)
Cc1ccc(OC(=O)CCC(=O)Nc2ccc(Br)cc2)cc1 |  | inactive
COc1ccc(C(=O)C2CCCN(S(=O)(=O)c3cccc(C)c3)C2)c(C)c1 (stereo not drawn) |  | inactive
CN(C)S(=O)(=O)c1ccc(N2CCCC2)c(C(=O)Nc2ccc(Br)cc2F)c1 | 26.4% [at 2.33 µM] | 
CCOC(=O)c1cccc(NS(=O)(=O)c2cn(C)c(C)n2)c1 |  | inactive
CCOc1ccc(C(=O)NCCCN2CCCC2=O)cc1 |  | inactive
O=S(=O)(O)Oc1c[nH]c2ccccc12 |  | 2.51 µM (active)
